# Screen size: about 340,000 compounds; about 280 (0.082%) were called active. Many of the other results were omitted from the sample, so actives are more common in it than they were. A number with no mark means an inactive call. No stated cut-off is given here; in the data, active means inhibition mostly above about 23% (no sharp cut-off); inactive means mostly below about 18%.
# Biological target: 5-hydroxytryptamine receptor 5A (Homo sapiens) (UniProt P47898)
# Assay: HTR5A inverse agonists in luminescence cell assay, primary screen, counter-screen for OPRM1-OPRD1 heterodimer inverse agonist project, full-deck HTS (AID 504634);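 further: 0% = cells with DMSO and 100% = no-cell wells with DMSO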
# Conditions: HTR5A cell line, inverse agonism, at 9.3 µM, active compounds read high
# 5-hydroxytryptamine receptor 5A (Homo sapiens), sequence (P47898 whole entry, looked up): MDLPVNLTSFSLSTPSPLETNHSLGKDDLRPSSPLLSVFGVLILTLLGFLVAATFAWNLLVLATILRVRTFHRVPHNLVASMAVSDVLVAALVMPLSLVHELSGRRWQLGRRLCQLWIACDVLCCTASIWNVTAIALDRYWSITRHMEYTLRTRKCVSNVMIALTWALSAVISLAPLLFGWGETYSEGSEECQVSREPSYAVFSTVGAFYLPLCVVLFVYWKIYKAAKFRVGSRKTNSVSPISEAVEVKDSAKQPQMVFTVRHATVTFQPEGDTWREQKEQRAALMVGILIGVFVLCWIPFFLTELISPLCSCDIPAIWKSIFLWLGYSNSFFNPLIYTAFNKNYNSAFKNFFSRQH
row,SMILES,inhibition
1,O=c1[nH]n2c(=O)c3c([nH]c2c1N=Nc1ccccc1)CCC3,17%
2,O=C(NCc1ccncc1)C1CCN(C(=O)c2cccc(Cl)c2)CC1,-13.3%
3,Cc1sc2ncn(CC(=O)NCCCC(=O)N3CCN(c4ccccc4F)CC3)c(=O)c2c1C,1.47%
4,CC(=O)CCS(=O)(=O)c1ccc(C)c(C)c1,6.1%
5,CC[n+]1cc(C)ccc1/C=C/c1ccc(N(C)C)cc1,9.17%
6,CCNS(=O)(=O)c1ccc(CCC(=O)N2CCN(c3ccc(OC)cc3)CC2)cc1,8.47%
7,O=C(NNc1cc(Cl)cc(Cl)c1)c1c(F)cccc1Cl,5.05%
8,C=CCn1c(SCC(=O)NC(=O)Cc2ccccc2)nc2ccccc2c1=O,4.86%
9,CCCCNC(=O)C1CCC(=O)N1CCc1ccccc1 (stereo unspecified),4.38%
10,CC(OC(=O)c1ccccc1NCCO)C(=O)Nc1ccnn1C(C)C (stereo unspecified),-11.8%
11,CCC1CCCCN1CCCNC(=O)c1cc2c(Cl)nc3ccccc3c2s1 (stereo unspecified),5.42%
12,O=C(NCc1ccc(F)cc1)C1CCC(CNc2c(N3CCOCC3)c(=O)c2=O)CC1 (stereo unspecified),4.62%
13,Cc1cccc(NC(=O)N2CCCCCC2)c1C,-15.6%
14,O=S(=O)(Nc1ccc(-c2ccc(N3CCOCC3)nn2)cc1)c1cc(Cl)ccc1Cl,-25.2%
15,CCn1c(SCC(=O)N(C)C2CCS(=O)(=O)C2)nnc1-c1cccs1 (stereo unspecified),-22.6%
16,COc1ccc(/C=C/C(=O)c2cc(Br)ccc(=O)c2O)cc1,-37%
17,O=c1nc(NO)ccn1C1CCCO1 (stereo unspecified),1.3%
18,Cc1cccc(N2CC(C)Cn3c2nc2c3c(=O)n(CC(=O)OCc3ccccc3)c(=O)n2C)c1 (stereo unspecified),-8.01%
19,CCCCCCCCc1c(O)nc(-n2[nH]c(C)c(CCO)c2=O)[nH]c1=O,23.4% (active)

row,SMILES,inhibition
1,Cn1cnc(C(F)(F)F)c1-c1ccc([N+](=O)[O-])cc1,8.1%
2,CCC1Nc2ncnc(N3CCN(c4ccccc4)CC3)c2N(Cc2ccc(Cl)cc2)C1=O (stereo unspecified),72% (active)
3,O=C(Cc1ccccn1)c1ccc(O)cc1O,12.8%
4,CCc1c(SCCC(=O)O)nc2ccccc2c1C,-56.3%
5,Cc1cccc(C(=O)OC(C)CN2CCCC2)c1 (stereo unspecified),-16.4%
6,COc1ccc(S(=O)(=O)N2CCSCC2)cc1,16.4%
7,CCCCN(C(=O)c1cccc(N2C(=O)c3ccccc3C2=O)c1)c1c(N)n(CCCC)c(=O)[nH]c1=O,-1.54%
8,Cc1c(CNCCc2ccccc2)c(C(=O)O)c(C)n1-c1ccccc1,10.6%
9,O=C(CSc1nnc(Nc2ccccc2F)s1)NC1CCCC1,-11.3%
10,CCn1c(=O)n(CC)c2cc(N3CCCC3)c(NC(=O)c3ccccc3Br)cc21,10.1%
11,Cn1c(N)c(C(=O)COC(=O)c2cnc(Cl)c(Cl)c2)c(=O)n(C)c1=O,13.4%
12,C=CCNC(=O)C1CC=CCC1C(=O)O (stereo unspecified),19.4%
13,CCOc1ncccc1C(=O)N(CC)CC(=O)Nc1ccc(NC(C)=O)cc1,-12.8%
14,O=c1o[nH]c(-c2ccccc2)c1N=Nc1c(F)cccc1Cl,-12.2%
15,NS(=O)(=O)c1ccc(CCNC(=O)c2ccc(Cl)c(S(=O)(=O)N3CCCCCC3)c2)cc1,-7.96%
16,COc1ccc2oc(C(=O)N(CC(C)C)C3CCS(=O)(=O)C3)c(C)c2c1 (stereo unspecified),5.04%
17,CCOc1ccc(CCNC(=O)CN2C(=O)NC3(CCc4ccccc43)C2=O)cc1OCC (stereo unspecified),16.7%
18,Cc1cc(OC(=O)c2ccccc2Cl)ccc1N1C(=O)CCC1=O,11.2%
19,c1ccc2c(c1)OC1OC2Oc2ccccc21,2.1%

row,SMILES,inhibition
1,CCOC(=O)N1CCC(NC(=O)C(NS(=O)(=O)c2ccc3c(c2)CCN3C(=O)CC)C(C)C)CC1 (stereo unspecified),-32.3%
2,Cc1c(-c2ccccc2)cn2c1-c1ccc(C)n1CC2,-5.32%
3,COc1ccc(C#Cc2c(-c3ccc(OC)cc3)oc3ccc(-c4ccc5c(c4)OCO5)cc23)cc1,5.51%
4,Cc1cc(NC(=O)CSC2=NS(=O)(=O)c3cc(Cl)ccc3N2)no1,6.86%
5,COC(=O)c1ccc(Sc2ccc(F)cc2)c(N)c1,-3.93%
6,Cc1ccc(S(=O)(=O)NCC(C)NS(C)(=O)=O)cc1 (stereo unspecified),-0.41%
7,COc1ccc(N/N=C2/CCCCC2=O)cc1,-17.4%
8,COc1cc(C(=O)NNC(=O)CN2C(=O)NC3(CCCC3)C2=O)cc(OC)c1OC,5.64%
9,CS(=O)(=O)N(CC(=O)Nc1ccc(F)cc1F)c1cccc([N+](=O)[O-])c1,14.4%
10,N#Cc1ccc(C2=CC(=O)C[C@H](c3ccc(Cl)cc3)C2)cc1,-10.1%
11,CCCC(=O)N1CCN(c2nnc(-c3ccc(C)cc3)c3ccccc23)CC1,-8.96%
12,Cc1cc(C)nc(SC(C)C(=O)N/N=C/c2cccs2)n1 (stereo unspecified),9.06%
13,OC(COc1ccc2c(c1)CCC2)CN1CCN(c2cccc(Cl)c2)CC1 (stereo unspecified),-19.1%
14,CCCCCCCC1(C)NC(=O)N(CC(=O)Nc2cc(C)on2)C1=O (stereo unspecified),-14.9%
15,COc1ccccc1CN(C)C(=O)C1(c2ccc(Cl)cc2)CC1,21.3%
16,COc1cccc(NC(=O)COC(=O)CCOc2ccccc2OC)c1,-27.4%
17,O=C(Nc1ccc(Cl)c(Cl)c1)N1CC=C(c2ccccc2)CC1,13.3%
18,CCc1nccn1CCC(=O)N1CCCC(N2CCN(c3ccccc3F)CC2)C1 (stereo unspecified),5.46%

# Source: PubChem BioAssay AID504634 (The Scripps Research Institute Molecular Screening Center, 2011)
